Screening results (PubChem)
The sample as a whole holds a higher share of hits than the screen did.
Pf Dd2 growth: blocks in vitro growth of P. falciparum Dd2. actives 4.3% (n = 120,000). Potency, µM (titrated, usually from 28.9 µM), most hits filed as inhibitors. P. falciparum Dd2 growth, SYBR Green, 72 h; active = well fitted inhibition curve with a large enough effect; also: nearly all actives have a fitted effect of over 65% in size
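Infected erythrocytes (Dd2, 0.3% parasitemia, 2.5% hematocrit final) are added to compound in RPMI-1640/Albumax II medium, grown 72 h at 37C in low oxygen, then lysed with saponin/Triton-X containing SYBR Green and read by fluorescence.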
Numbers stand for hits; n = inactive; [ ] = another dose, or the depositor's remark.

SMILES | Pf Dd2 growth
CCc1cn(C[C@H](NC(=O)c2ccco2)C(=O)O)c(=O)[nH]c1=O | n
Cc1cn2nnc(C(=O)NCc3ccco3)c2c(=O)[nH]1 | n
COc1cncc(Nc2cnc3ccc(-c4ccc(OC)c(OC)c4)nn23)c1 | 0.89µM
O=C(NCCCN1CCOCC1)c1c(OCC2CC2)cc(=O)n2c1CCOCC2 | n
Cc1cnn(C2(C(=O)O)CCN(C(=O)c3cnn4cccnc34)CC2)c1 | n
CC(=O)Nc1ccc(Nc2ncnc3c2c(-c2ccccc2)cn3-c2ccc(C)c(Cl)c2)cc1 | 7.1µM
Cc1c(C)n(Cc2ccccc2)c2ccc(C(=O)N3CCN(c4ccc(F)cc4)CC3)cc12 | n
Cc1ccc(NC(=O)Cn2nc(Cc3ccncc3)c3ccccc3c2=O)c(Cl)c1 | n
COc1cccc(CN[C@H]2[C@H](O)[C@H](O)C[C@@H]2c2ccc(N3CCOCC3)nc2)c1 | n
O=C1CCN(S(=O)(=O)c2ccc3c(c2)CCC3)CCCC(c2nc(-c3cccnc3)no2)CCN1 (centres undefined) | n
O=C(NC1CCN(c2cc(-c3ccccc3)[nH]n2)C1)c1ccc(F)c(F)c1 (centres undefined) | n
CNC(=O)c1cc[nH]c1C1CCCN(C(=O)C2CC=CCC2)C1 (centres undefined) | n
CCOC(=O)Cn1c(=O)n(-c2ccccc2OC)c2nc(-c3ccccc3C)nc(C(N)=O)c21 | 10µM
CCCNC(=O)C1COC2(CCN(C(=O)C3CCC3)CC2)N1C(=O)c1ccc(OC)cc1 (centres undefined) | n
CCCn1cc(-c2ccncc2)cc1C(=O)NCc1ccc(OC)cc1 | n
COc1ccc(-c2nn3c(=O)cc(CN4CCN(C(=O)/C=C/c5ccccc5)CC4)nc3s2)cc1 | n
Cc1ncccc1C(=O)N1CCCCCCNC(=O)[C@@H]2CCCC[C@@H]21 | n
O=C(O)C1(O)CCN(c2ncc(F)c(N3CCOCC3)n2)CC1 | n
Fc1ccc(Nc2c3c(nc4ccccc24)CCC3)cc1 | n
O=C(NCCc1ccccn1)c1ccc(OC2CCNCC2)nc1 | n
CC(C)CNC(=O)c1cc(C2CC2)nc2c1c(C1CCCN1)nn2-c1ccccc1 (centres undefined) | 4.5µM
NCc1cn[nH]c1-c1ccccc1 | n
O=C1C(OCC2CC2)C2(CCOCC2)N1C1CCNCC1 (centres undefined) | n
COC[C@@H]1CN(C(=O)c2occc2C)C[C@H]1c1nc(C2CC2)no1 | n
O=C(CN1C(=O)COc2ccc(C(=O)COc3cccc(F)c3)cc21)NCc1ccc2c(c1)OCO2 | n
SMILES | Pf Dd2 growth
CCOc1ccc(S(=O)(=O)N(CC(=O)NCc2ccccc2OC)c2ccccc2)cc1 | n
O=C(NC1CCCC1)c1ccc(OC2CCN(CCCC(F)(F)F)CC2)c(Cl)c1 | 1.4µM
COCC1CN(C(C)=O)CC12CCN(Cc1ccccc1C)CC2 (centres undefined) | n
COc1ccc(C2CC(=O)c3c([nH]c(C(=O)OC4CCCCCC4)c3C)C2)cc1OC (centres undefined) | 10µM
CN(CCc1ccccn1)[C@@H]1[C@H](O)[C@H](CO)O[C@@H]1CNC(=O)Nc1ccc(OC(F)(F)F)cc1 | n
Cc1ccc(C(C(=O)NCc2cc(=O)[nH]cn2)N(C)C)cc1 (centres undefined) | n
COc1ccc(CNC(=O)CCc2nc3cccnc3n2Cc2ccc(OC)cc2)cc1 | n
O=C(NCCc1ccccc1)N(C1CCOCC1)C1CCN(Cc2cccnc2)CC1 | n
Cn1cc(S(=O)(=O)c2ccc(Cl)cc2)c(=O)c2cc(F)c(N3CCCCCC3)cc21 | 14.1µM
Cc1nn(C)c2nc(-c3ccccn3)nc(NCC(c3ccco3)N(C)C)c12 (centres undefined) | 8.91µM
Cc1nnc(N2CCC(C(=O)NC3CCCCC3)CC2)c2nn(-c3ccc(Cl)cc3)c(C)c12 | n
CCOC(=O)C1CCCN(C(=O)c2cc3c(=O)[nH]c4ccc(C)cc4c3s2)C1 (centres undefined) | n
O=C(NCCc1ccccn1)c1ccc(-c2nnc3ccc(NC(=O)C4CCC4)cn23)cc1 | 0.56µM
COc1ccccc1N1CCN(C(=O)c2c(C)oc3ncn(CC(C)C)c(=O)c23)CC1 | n
COCC(=O)N[C@H]1C[C@H]2C(=O)Nc3ccc(-c4cccs4)cc3C(=O)N2C1 | n
O=c1ccc(CN2CCN(c3ccccc3F)CC2)cn1CC1CC1 | n
CC(=O)N1CCC(C(=O)Nc2nc3c(s2)C[C@]2(C)CC[C@@H]4[C@H](OC(=O)[C@H]4C)[C@H]2[C@@H]3C)CC1 | n
CCC(CC)NC(=O)[C@@H]1COCC(=O)N1Cc1ccc(OC)cc1OC | n
CCNC(=O)[C@@H]1C[C@@H](NC(=O)Cn2nccc2C)CN1Cc1ccccn1 | n
CCS(=O)(=O)N1CCCCCCN(C)C(=O)CC1 | n
O=C(NCCc1ccc(Cl)cc1)c1ccc2c(c1)N(Cc1c(F)cccc1Cl)C(=O)CS2 | n
CN(C)C(=O)c1cccnc1OC1CCN(C(=O)c2ccc(F)cc2)C1 (centres undefined) | n
O=C([C@@H]1C[C@H](F)CN1C(=O)c1ccccc1)N1CCOCC1 | n
